± gives the standard deviation of the averaged measurements. About 6,500 targets were measured; listed, in parts, are those with the largest changes and a random draw of the rest.

The results in this text go back to the supplement of paper PMC6411743.

Compound in this assay: Nc1ncnc2c1ncn2[C@@H]1O[C@H](COP(=O)(O)OP(=O)(O)OP(=O)(O)O)[C@@H](O)[C@H]1O [adenosine triphosphate]
In words: NP40-soluble protein abundance relative to vehicle (solubility fold change) (ratio); higher = more soluble protein in presence of ATP. In outline: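 Values are fold changes against the detergent-processed vehicle, based on vsn-normalised intensities. Jurkat crude lysate was treated at eight concentrations from 0.1 to 10 mM (10 min at room temperature, then 3 min at 37 °C), solubilised with 0.8% NP40 and benzonase, ultracentrifuged and analysed by TMT-labelled LC-MS/MS over three independent experiments.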

UniProt Q96DU7, sequence (Q96DU7 whole entry): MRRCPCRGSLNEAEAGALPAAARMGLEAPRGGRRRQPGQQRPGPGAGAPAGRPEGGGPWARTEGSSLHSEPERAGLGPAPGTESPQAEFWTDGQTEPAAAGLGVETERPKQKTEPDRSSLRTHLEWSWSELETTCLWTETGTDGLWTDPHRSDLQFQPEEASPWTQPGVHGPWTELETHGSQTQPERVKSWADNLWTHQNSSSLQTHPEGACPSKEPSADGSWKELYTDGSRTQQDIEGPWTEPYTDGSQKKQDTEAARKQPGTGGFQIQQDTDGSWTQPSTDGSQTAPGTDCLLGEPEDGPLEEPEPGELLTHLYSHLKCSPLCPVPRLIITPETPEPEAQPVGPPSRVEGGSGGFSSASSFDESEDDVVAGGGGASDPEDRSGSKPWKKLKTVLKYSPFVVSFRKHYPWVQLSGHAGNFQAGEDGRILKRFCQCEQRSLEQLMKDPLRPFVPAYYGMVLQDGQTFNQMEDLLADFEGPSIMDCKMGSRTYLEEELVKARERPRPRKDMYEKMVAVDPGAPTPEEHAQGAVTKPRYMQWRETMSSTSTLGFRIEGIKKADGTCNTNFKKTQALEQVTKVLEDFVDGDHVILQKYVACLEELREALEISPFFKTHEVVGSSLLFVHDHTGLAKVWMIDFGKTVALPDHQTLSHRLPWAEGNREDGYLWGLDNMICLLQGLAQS
UniProt Q9C073, sequence (Q9C073 whole entry): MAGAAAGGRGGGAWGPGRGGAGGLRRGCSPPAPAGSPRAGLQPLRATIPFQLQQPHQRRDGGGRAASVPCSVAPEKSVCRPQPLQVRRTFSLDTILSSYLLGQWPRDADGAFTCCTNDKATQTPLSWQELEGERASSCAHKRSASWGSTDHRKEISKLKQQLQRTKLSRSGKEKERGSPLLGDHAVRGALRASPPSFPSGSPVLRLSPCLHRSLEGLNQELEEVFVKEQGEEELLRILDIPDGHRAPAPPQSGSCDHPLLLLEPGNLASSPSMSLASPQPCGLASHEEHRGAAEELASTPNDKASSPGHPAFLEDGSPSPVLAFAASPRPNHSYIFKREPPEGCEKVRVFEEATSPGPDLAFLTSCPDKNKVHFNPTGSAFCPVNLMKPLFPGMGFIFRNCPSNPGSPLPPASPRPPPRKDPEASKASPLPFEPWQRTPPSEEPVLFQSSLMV
UniProt Q92576, sequence (Q92576 whole entry): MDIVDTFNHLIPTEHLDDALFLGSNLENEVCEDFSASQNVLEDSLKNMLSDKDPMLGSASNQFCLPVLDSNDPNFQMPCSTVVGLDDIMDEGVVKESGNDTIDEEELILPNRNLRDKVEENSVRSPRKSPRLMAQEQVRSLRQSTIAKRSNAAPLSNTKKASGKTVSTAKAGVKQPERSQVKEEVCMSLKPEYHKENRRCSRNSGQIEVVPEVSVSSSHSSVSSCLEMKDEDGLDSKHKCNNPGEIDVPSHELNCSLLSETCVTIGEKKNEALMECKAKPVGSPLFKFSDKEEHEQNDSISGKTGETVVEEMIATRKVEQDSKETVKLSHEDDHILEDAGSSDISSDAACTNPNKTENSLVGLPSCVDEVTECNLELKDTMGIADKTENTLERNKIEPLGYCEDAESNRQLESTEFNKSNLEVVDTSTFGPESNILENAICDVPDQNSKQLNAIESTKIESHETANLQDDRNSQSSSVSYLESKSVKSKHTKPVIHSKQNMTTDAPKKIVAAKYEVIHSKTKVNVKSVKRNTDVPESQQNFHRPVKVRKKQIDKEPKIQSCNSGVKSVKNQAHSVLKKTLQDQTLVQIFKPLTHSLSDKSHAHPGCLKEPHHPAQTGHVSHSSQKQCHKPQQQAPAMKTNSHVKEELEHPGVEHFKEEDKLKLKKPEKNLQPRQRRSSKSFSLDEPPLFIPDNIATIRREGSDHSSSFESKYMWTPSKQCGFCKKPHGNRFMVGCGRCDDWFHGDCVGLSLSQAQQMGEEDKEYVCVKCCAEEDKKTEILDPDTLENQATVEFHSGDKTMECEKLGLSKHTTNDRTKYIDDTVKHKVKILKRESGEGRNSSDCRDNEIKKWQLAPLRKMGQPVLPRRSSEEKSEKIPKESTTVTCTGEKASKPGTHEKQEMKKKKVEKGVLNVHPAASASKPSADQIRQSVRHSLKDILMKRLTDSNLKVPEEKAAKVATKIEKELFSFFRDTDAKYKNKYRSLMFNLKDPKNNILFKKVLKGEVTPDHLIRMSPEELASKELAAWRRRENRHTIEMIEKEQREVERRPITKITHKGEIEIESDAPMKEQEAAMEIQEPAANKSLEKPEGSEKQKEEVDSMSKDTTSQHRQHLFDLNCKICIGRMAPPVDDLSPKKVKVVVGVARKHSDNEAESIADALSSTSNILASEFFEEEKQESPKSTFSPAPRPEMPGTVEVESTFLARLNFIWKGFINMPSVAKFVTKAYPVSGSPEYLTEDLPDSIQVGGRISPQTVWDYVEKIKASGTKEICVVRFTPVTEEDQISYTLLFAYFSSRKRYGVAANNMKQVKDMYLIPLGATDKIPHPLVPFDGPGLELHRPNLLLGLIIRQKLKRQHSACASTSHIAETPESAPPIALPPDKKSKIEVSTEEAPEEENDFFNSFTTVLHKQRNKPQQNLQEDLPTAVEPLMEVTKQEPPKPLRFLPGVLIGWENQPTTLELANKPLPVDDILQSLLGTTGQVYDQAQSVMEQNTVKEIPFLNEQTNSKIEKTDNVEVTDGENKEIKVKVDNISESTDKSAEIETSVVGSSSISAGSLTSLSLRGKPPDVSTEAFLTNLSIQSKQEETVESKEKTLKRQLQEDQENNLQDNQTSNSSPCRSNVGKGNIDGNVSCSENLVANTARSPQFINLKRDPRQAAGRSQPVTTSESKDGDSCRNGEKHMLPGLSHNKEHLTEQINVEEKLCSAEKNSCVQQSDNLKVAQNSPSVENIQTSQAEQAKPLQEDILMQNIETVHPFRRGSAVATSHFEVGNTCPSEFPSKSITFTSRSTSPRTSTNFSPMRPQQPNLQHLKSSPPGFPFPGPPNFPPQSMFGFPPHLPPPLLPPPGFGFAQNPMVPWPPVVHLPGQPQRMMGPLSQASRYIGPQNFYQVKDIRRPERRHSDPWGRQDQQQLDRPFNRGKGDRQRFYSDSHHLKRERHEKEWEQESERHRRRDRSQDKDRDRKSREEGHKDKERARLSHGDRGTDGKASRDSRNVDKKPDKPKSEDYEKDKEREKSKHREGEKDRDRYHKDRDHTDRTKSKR
UniProt Q96EZ8, sequence (Q96EZ8 whole entry): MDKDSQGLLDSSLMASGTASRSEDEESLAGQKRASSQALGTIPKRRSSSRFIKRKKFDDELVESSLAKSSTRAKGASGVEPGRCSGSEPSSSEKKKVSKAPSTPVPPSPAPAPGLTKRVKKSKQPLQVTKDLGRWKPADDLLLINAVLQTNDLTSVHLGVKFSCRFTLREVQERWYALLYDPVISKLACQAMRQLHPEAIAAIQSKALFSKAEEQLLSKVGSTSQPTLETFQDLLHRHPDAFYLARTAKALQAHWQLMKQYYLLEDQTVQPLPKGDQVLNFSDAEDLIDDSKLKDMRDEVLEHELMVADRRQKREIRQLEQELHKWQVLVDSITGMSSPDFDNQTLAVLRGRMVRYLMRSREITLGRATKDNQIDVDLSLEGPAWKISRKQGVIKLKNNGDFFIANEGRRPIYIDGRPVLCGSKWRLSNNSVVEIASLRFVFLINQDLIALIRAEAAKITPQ

As to UniProt Q96EZ8|Q96EZ8-2|Q96EZ8-3, the NP40-soluble protein abundance is, setting by setting: (concentration: 1mM) 1.08 ± 0.04; (concentration: 2mM) 1.06 ± 0.053; (concentration: 4mM) 1.08 ± 0.013; (concentration: 6mM) 1.09 ± 0.093; (concentration: 8mM) 1.14 ± 0.038; (concentration: 10mM) 1.18 ± 0.044.
Consider FAM117A (UniProt Q9C073), for which the NP40-soluble protein abundance worked out at 1.04 ± 0.03 (concentration: 1mM); 0.992 ± 0.02 (concentration: 2mM); 0.999 ± 0.039 (concentration: 4mM); 1.01 ± 0.025 (concentration: 6mM); 0.972 ± 0.053 (concentration: 8mM); 0.972 ± 0.024 (concentration: 10mM).
In the case of ITPKC (UniProt Q96DU7), the NP40-soluble protein abundance is, setting by setting: (concentration: 1mM) 0.986 ± 0.048; (concentration: 2mM) 0.971 ± 0.041; (concentration: 4mM) 1.0284 ± 0.00016; (concentration: 6mM) 0.857 ± 0.11; (concentration: 8mM) 0.886 ± 0.026; (concentration: 10mM) 0.883 ± 0.019.
Consider UniProt Q92576|Q92576-2, for which the NP40-soluble protein abundance turned out to be 1.05 ± 0.052 (concentration: 1mM); 1.07 ± 0.056 (concentration: 2mM); 1.12 ± 0.051 (concentration: 4mM); 1.22 ± 0.11 (concentration: 6mM); 1.2 ± 0.048 (concentration: 8mM); 1.24 ± 0.073 (concentration: 10mM).
